Laboratory results: PubChem BioAssay AID1159580 (chemical genetic matrix, 2015)
Among all 5,500 compounds or so, about 2,000 (36%) were called active. Roughly 18% stayed inconclusive and do not appear here. No stated cut-off is given here; in the data, active means normalized growth mostly below about 0.91 (no sharp cut-off); inconclusive means no clear call, values can overlap the other calls; inactive means mostly above about 0.92. The list shows a part of the results.

Assay: chemical genetic growth profiling, strain panel (AID 1159580);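 further: tested at 20 µM; growth read once vehicle control cultures reached saturation at 30 °C; 1 = growth at the plate median or of vehicle wells; lower values mean less growth of the strain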
Conditions: S. cerevisiae deletion strains, growth OD
[1] = locus YHR030C, strain SLT2, active compounds read low
[2] = locus YHR079C, strain IRE1, active compounds read low
[3] = locus YJL095W, strain BCK1, active compounds read low
[4] = locus YJR066W, strain TOR1, active compounds read low
[5] = locus YLR113W, strain HOG1, active compounds read low
[6] = locus YNL183C, strain NPR1, active compounds read low
[7] = locus YOR231W, strain MKK1, active compounds read low
[8] = locus YPL256C, strain CLN2, active compounds read low

Measured: normalized growth

Cc1cc2nc3c(=O)[nH]c(=O)nc-3n(CC(O)C(O)C(O)CO)c2cc1C (configuration not stated)
inactive: locus YAL021C, strain ccr4, active compounds read low 0.995 | locus YAL026C, strain drs2, active compounds read low 0.981 | locus YAL030W, strain snc1, active compounds read low 0.944 | locus YBL061C, strain skt5, active compounds read low 0.988 | locus YBR009C, strain hhf1, active compounds read low 0.954 | locus YBR023C, strain chs3, active compounds read low 1.01 | locus YBR171W, strain sec66, active compounds read low 0.962 | locus YBR231C, strain swc5, active compounds read low 1.01 | locus YBR279W, strain paf1, active compounds read low 1 | locus YCL011C, strain gbp2, active compounds read low 0.987 | locus YCL016C, strain dcc1, active compounds read low 1.05 | locus YCL069W, strain vba3, active compounds read low 0.959 | locus YCR088W, strain abp1, active compounds read low 0.974 | locus YDL005C, strain med2, active compounds read low 0.99 | locus YDL040C, strain nat1, active compounds read low 0.982 | locus YDR001C, strain nth1, active compounds read low 0.982 | locus YDR069C, strain doa4, active compounds read low 0.964 | locus YDR137W, strain rgp1, active compounds read low 1.05 | locus YDR159W, strain sac3, active compounds read low 0.9 | locus YDR195W, strain ref2 1.01 | locus YDR297W, strain sur2, active compounds read low 0.955 | locus YDR334W, strain swr1, active compounds read low 0.932 | locus YDR335W, strain msn5, active compounds read low 1.02 | locus YDR392W, strain spt3, active compounds read low 0.91 | locus YEL037C, strain rad23, active compounds read low 0.974 | locus YEL061C, strain CIN8 (second series), active compounds read low 0.962 | locus YER015W, strain faa2, active compounds read low 0.97 | locus YER016W, strain bim1, active compounds read low 0.994 | locus YER111C, strain swi4, active compounds read low 1 | locus YER155C, strain BEM2 (second series), active compounds read low 0.912 | locus YFR010W, strain ubp6, active compounds read low 0.91 | locus YGL167C, strain pmr1, active compounds read low 0.958 | locus YGL173C, strain kem1, active compounds read low 0.974 | locus YGL227W, strain vid30, active compounds read low 0.98 | locus YGL240W, strain doc1, active compounds read low 0.927 | locus YGL253W, strain hxk2, active compounds read low 1.01 | locus YHR013C, strain ard1, active compounds read low 0.992 | locus YHR027C, strain rpn1, active compounds read low 0.959 | [1] 0.959 | [2] 0.968 | locus YHR142W, strain chs7, active compounds read low 1.01 | locus YJL092W, strain hpr5, active compounds read low 0.98 | locus YJL095W, strain BCK1 (second series), active compounds read low 0.985 | [3] 0.966 | locus YJL115W, strain asf1, active compounds read low 0.969 | locus YJL129C, strain trk1, active compounds read low 0.996 | locus YJL154C, strain vps35, active compounds read low 0.967 | locus YJL164C, strain tpk1, active compounds read low 0.924 | locus YJL166W, strain qcr8, active compounds read low 0.94 | locus YJL187C, strain SWE1, active compounds read low 0.974 | [4] 0.926 | locus YKL160W, strain elf1, active compounds read low 1.03 | locus YKR026C, strain gcn3, active compounds read low 0.982 | locus YKR091W, strain srl3, active compounds read low 0.985 | locus YLL001W, strain dnm1, active compounds read low 0.95 | locus YLL026W, active compounds read low 0.973 | locus YLL041C, strain sdh2, active compounds read low 1 | locus YLR027C, strain aat2, active compounds read low 0.98 | [5] 0.957 | locus YLR221C, strain rsa3, active compounds read low 0.937 | locus YLR258W, strain gsy2, active compounds read low 1 | locus YLR262C, strain YPT6 (second series), active compounds read low 0.988 | locus YLR320W, strain mms22, active compounds read low 0.956 | locus YLR342W, strain FKS1, active compounds read low 0.964 | locus YLR357W, strain rsc2, active compounds read low 0.9 | locus YLR370C, strain arc18, active compounds read low 1.01 | locus YLR384C, strain iki3, active compounds read low 1.01 | locus YML120C, strain ndi1, active compounds read low 0.918 | locus YMR058W, strain fet3, active compounds read low 0.941 | locus YMR125W, strain sto1, active compounds read low 0.985 | locus YMR129W, active compounds read low 1 | locus YMR205C, strain PFK2, active compounds read low 1 | locus YMR231W, strain pep5, active compounds read low 0.968 | locus YNL071W, strain lat1, active compounds read low 0.972 | [6] 0.933 | locus YNL209W, strain ssb2, active compounds read low 1 | locus YNL248C, strain rpa49, active compounds read low 0.997 | locus YNL322C, strain KRE1 (second series), active compounds read low 0.996 | locus YNR049C, strain mso1, active compounds read low 0.994 | locus YOR001W, strain rrp6, active compounds read low 0.908 | locus YOR070C, strain gyp1, active compounds read low 0.984 | locus YOR080W, strain dia2, active compounds read low 0.989 | locus YOR083W, strain WHI5, active compounds read low 0.951 | locus YOR106W, strain vam3, active compounds read low 0.96 | [7] 0.966 | locus YOR265W, strain rbl2, active compounds read low 0.973 | locus YOR270C, strain vph1, active compounds read low 0.965 | locus YOR290C, strain snf2, active compounds read low 1.01 | locus YPL051W, strain arl3, active compounds read low 1.01 | locus YPL078C, strain atp4, active compounds read low 1.02 | locus YPL106C, strain sse1, active compounds read low 0.951 | locus YPL240C, strain hsp82, active compounds read low 0.996 | [8] 0.98
active: locus YEL003W, strain gim4, active compounds read low 0.907

Cc1cc2nc3c(=O)[nH]c(=O)nc-3n(C[C@@H](O)[C@@H](O)[C@@H](O)COP(=O)(O)O)c2cc1C
inactive: [1] 1.04 | [2] 1.04 | [3] 1.03 | [4] 0.966 | [5] 1.03 | [6] 0.97 | [7] 1.04 | [8] 1.04
